S2 tox – viability counter-screen for ATXN expression inhibitors. S2 cells (HEK-293 line with an ATXN2-luciferase reporter) viability, CellTiter-Fluor protease fluorescence, 24 h. Potency, µM (top dose mostly 56.7 µM), most hits filed as cytotoxic. actives 0.49% (n = 400,000). AID 651635; also: nearly all actives have a fitted effect of over 40% in size
TGFb SMAD3 inh – inhibitors of TGF-b signaling. AID 588855. actives 1.2% (n = 410,000). HepG2 CAGA-GFP TGF-b/SMAD3 reporter, GFP fluorescence, 18 h; TGF-beta stimulated, 500 pg/mL final. Potency, µM (doses to about 46.1 µM), most hits filed as inhibitors; also: nearly all actives have a fitted effect of over 65% in size
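Smad-responsive CAGA-GFP expression was quantified in HEPG2 cells exposed to compounds and 500 pg/mL final TGF-beta for 18 h at 37 degrees C; unstimulated wells defined full inhibition.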
HepG2 viability – kills HepG2 cells in TGF-b inhibitor counter-screen; actives 0.76% (n = 410,000); AID 588856; HepG2 CAGA-GFP viability, ATP luminescence, 18 h; Potency, µM (titrated, usually from 46.1 µM), usual class: cytotoxic
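CellTiter-Glo luminescence gave cytotoxicity after 18 hours at 37 degrees C. The cells were HepG2 CAGA-GFP in 1% FBS DMEM, stimulated with 500 pg/mL TGF-beta after compound addition. %Activity was normalised to no-cell wells (complete cell-killing) and DMSO (no toxicity), and curves were fitted and classified.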
IDH1 R132H inh – blocks human mutant IDH1 R132H enzyme; IDH1-R132H enzyme, NADPH consumption, diaphorase/resazurin fluorescence; Potency, µM (highest dose often 76.6 µM), actives largely listed as inhibitors; actives 0.093% (n = 390,000); AID 602179; also: nearly all actives have a fitted effect of over 65% in size
Target sequence (O75874 whole entry R132H, stated change not applied): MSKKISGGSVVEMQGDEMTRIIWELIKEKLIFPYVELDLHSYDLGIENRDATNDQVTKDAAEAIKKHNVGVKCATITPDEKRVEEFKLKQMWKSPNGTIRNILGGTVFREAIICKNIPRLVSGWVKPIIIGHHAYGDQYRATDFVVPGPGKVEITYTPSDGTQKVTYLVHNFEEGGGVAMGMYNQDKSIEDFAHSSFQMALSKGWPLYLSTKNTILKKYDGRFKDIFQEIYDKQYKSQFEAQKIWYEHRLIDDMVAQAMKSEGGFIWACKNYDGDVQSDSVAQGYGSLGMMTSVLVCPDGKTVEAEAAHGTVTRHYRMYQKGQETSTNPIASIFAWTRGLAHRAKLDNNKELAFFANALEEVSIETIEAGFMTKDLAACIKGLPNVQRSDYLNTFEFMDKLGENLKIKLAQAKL
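IDH1-R132H (0.5 ug/mL) preincubated 30 min with compound, then NADPH (0.016 mM) and alpha-KG (2 mM) added; 80 min at RT, pH 7.5. Remaining NADPH coupled via diaphorase/resazurin to fluorescence (540/590 nm); concentration-response curves normalized to no-enzyme control.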
ATXN2 expr inh – ATXN2 expression inhibition | Potency, µM (series often up to 57 µM), usual class: inhibitors | actives 0.72% (n = 360,000) | HEK-293 ATXN2-luciferase reporter, luminescence, 24 h | AID 1745845; also: nearly all actives have a fitted effect of over 55% in size
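qHTS (up to 57 uM final) was run with 24 h compound exposure of reporter cells at 37 °C. Each well was multiplexed: SteadyGlo luminescence measured ATXN2-luciferase expression after a fluorogenic Gly-Phe-AFC viability readout (25 uM final).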
LDHA inh – inhibitors of human lactate dehydrogenase A; P00338; activity change, % (values are at about 110 or 230 µM); purified LDHA, NADH/diaphorase-resazurin fluorescence; active compounds read low; actives 0.15% (n = 480,000); in the data active = activity change below about -30%; inconclusive = mostly about -25% to -30%
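Human LDH5 (2 nM) was incubated with 0.06 mM NADH and 0.2 mM pyruvate for 5 min at room temperature in Tris pH 7.4. Remaining NADH was coupled through diaphorase/resazurin, and resorufin fluorescence was read at 0 and 20 min.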
Hits are given with their value; - = inactive; ? = inconclusive; . = no result shown; ! = not active in a repeat; [ ] = another dose, or the depositor's remark. Compounds with a hit are over-represented: about 2.2% of the library has one in this group of screens. Unless noted, calls follow the shape of the dose curve; as a rule, active = well fitted curve in the direction sought with a large enough effect; inconclusive = small, poorly fitted or top-dose-only effect, or another doubt; inactive = no such curve, though single readings can be large; an effect the other way counts as inactive or inconclusive.

SMILES	S2 tox	TGFb SMAD3 inh	HepG2 viability	IDH1 R132H inh	ATXN2 expr inh	LDHA inh
O=C(CSc1nnnn1-c1ccccc1)c1ccc(Br)s1	.	.	.	.	.	-
Cc1cccc(-c2nc3scc(CCNS(=O)(=O)c4ccc(F)cc4C)n3n2)c1	.	11.2µM	-	-	.	-
COc1ccc(NC(=O)NC[C@@H]2CC[C@@H](Cc3ccc(-c4ccccc4)cc3)O2)cc1	-	-	-	-	-	-
CN(C)C(=S)N=Nc1[nH]c2ccccc2c1O	.	2.8µM	-	-	.	-
Cc1cc(C)cc(NS(=O)(=O)c2ccc3[nH]cc(C(=O)NCc4ccccc4Cl)c(=O)c3c2)c1	?	12.6µM	-	-	-	-
O=C(COc1ccc(C(=O)c2ccc(F)cc2)cc1)NC(=O)NCc1ccccc1	.	.	.	.	.	-
COc1ccc(-c2csc(NC(=O)CSCc3c(C)noc3C)n2)cc1OC	?	-	-	-	-	-
CCOc1ccc(/C=C2\SC(=S)N(CCCC(=O)NCCCN3CCOCC3)C2=O)cc1	?	?	-	-	8.91µM	-
Cc1cc(C(=O)Nc2nc(-c3ccccn3)cs2)ccc1[N+](=O)[O-]	?	?	-	-	?	-
Cc1cccc(N(CC(=O)Nc2c(C)n(C)n(-c3ccccc3)c2=O)S(C)(=O)=O)c1C	-	2.8µM	-	-	-	-
CCN1C(=NCCCCO)N[C@@H](c2cccc(F)c2)C(C(=O)OC)=C1C	-	-	-	-	-	-
CCCn1c(C)cc(C(=O)COC(=O)c2cc(S(=O)(=O)NCC(C)C)c(Cl)cc2Cl)c1C	-	-	-	-	-	-
Brc1cccc[n+]1CCCC[n+]1ccccc1Br	.	-	-	.	.	-62
Cc1cc(C)cc(NS(=O)(=O)c2ccc3[nH]cc(C(=O)NC4CCCCC4)c(=O)c3c2)c1	?	?	11.2µM	-	?	-
Cc1cc(C)c2c(c1)/C(=C/C(=O)c1ccc(Br)s1)C(=O)N2	?	-	-	-	18µM	-
CC(=O)Nc1cccc2cc(O)ccc12	-	-	-	-	-	-
CCOC(=O)C1(C)CCN1C(=O)c1cccc(OC)c1 (centres undefined)	-	-	-	.	-	-
CCOC(=O)c1cnc2c(C)cccc2c1Nc1ccccc1OCC	.	.	.	.	.	-34.7
O=C(NCCCN1CCCCC1)c1[nH]c2ccccc2c1Sc1ccc(Cl)cc1	.	?	12.6µM	-	?	-
c1ccc(C2=NNC(=NC3CC3)SC2)cc1	-	-	7.08µM	-	?	-
CS(=O)(=O)NCCCNc1ccc(C(F)(F)F)cc1[N+](=O)[O-]	-	-	-	-	-	-
Cc1ccc(N(C)C(=O)CC(C)S(=O)(=O)c2ccc3c(c2)NC(=O)CO3)cc1 (centres undefined)	-	?	-	-	-	-
CC(C)C(=O)N(Cc1ccc(F)cc1)Cc1nc2ccccc2c(=O)[nH]1	-	-	20µM	-	-	-
Cc1ccc(OCCNCc2ccccc2)c(C)c1	-	-	-	-	-	-
Cc1ccc(N(CCC#N)C(=O)CCl)cc1C	.	?	11µM	-	?	-
SMILES	S2 tox	TGFb SMAD3 inh	HepG2 viability	IDH1 R132H inh	ATXN2 expr inh	LDHA inh
CCCCCCSc1cccc(-c2nc3ccc(C)cn3c2NCc2ccccc2)c1	?	?	-	-	-	-
Nc1nc(Cl)cc(N2CCC(c3nc(C4CC4)n[nH]3)CC2)n1	.	.	.	.	.	-
O=C1CCC(=O)C1	.	.	.	.	.	-
Cc1nn(C)cc1/C=N/NC(=O)CSc1ccccn1	-	-	-	-	-	-
CCCN(CCC)S(=O)(=O)c1ccc2c(c1)N(CC(=O)NCc1ccc(F)cc1Cl)C(=O)CS2	.	?	-	-	.	-
CCOc1c2ccc(C(=O)NCc3ccco3)cc2nn1CCOC	-	-	-	-	-	-
C[C@H](O)[C@@H]1CN2CCc3c([nH]c4ccc(-c5ccc6c(c5)OCO6)cc34)[C@@H]2C[C@@H]1N(C)C(=O)Nc1ccc(F)cc1	32µM	?	13µM	-	?	-
COc1ccc(/C=C2/C(=O)ON=C2c2ccccc2)cc1OC	?	?	-	-	-	-60.1
Cc1ccc(C(=O)Nc2nc3ccccc3[nH]2)cc1	-	-	-	-	3.5µM	-
COc1ccc(NC(=O)CN2CCN(Cc3ccc4c(c3)OCO4)CC2)cc1OC	-	-	-	-	-	-37
CC1C(=O)C(C)C(c2ccc(Br)cc2)NC1c1ccc(Br)cc1 (centres undefined)	?	-	-	-	.	-
COC(CNC(=O)c1ccc2c3c(onc13)-c1ccccc1C2=O)OC	.	11.2µM	-	-	?	-
COc1cc(SC)ccc1C(=O)NNC(=O)c1cc(C)oc1C	?	-	7.9µM	-	-	-
COc1ccc(C(=O)N2CCN(Cc3cc(=O)n4ccsc4n3)CC2)cc1F	.	.	.	.	.	-
O=C(NC1=C(Nc2ccc(F)cc2)C(=O)c2ccccc2C1=O)c1ccc(Cl)cc1	-	11.2µM	11.2µM	-	-	-
CN(C)c1ccc(-c2csc(C(O)c3ccccc3)n2)cc1 (centres undefined)	?	-	-	.	-	-
Cc1cccc2c1NC(=O)/C2=C\C(=O)c1cccs1	-	10µM	-	-	?	-
O=C(CN1C(=O)c2ccccc2S1(=O)=O)c1ccc(F)cc1	-	-	-	-	.	-
COc1ccc(OC(=O)C(C)N2C(=O)c3ccccc3C2=O)cc1 (centres undefined)	-	-	-	-	-	-
CCN(CC)CCCn1c(C)c(C)c2c1ncn1nc(-c3cccs3)nc21	.	.	.	.	.	-
CC(NC(=S)NCc1ccc(F)cc1)C12CC3CC(CC(C3)C1)C2 (centres undefined)	-	?	-	-	14µM	-
CSCC(=O)NC1CCCN(C2Cc3ccccc3C2)C1 (centres undefined)	?	?	7.9µM	-	-	-
CCN(CC)CCCNC(=O)CSc1c2c(nc3cc(Cl)ccc13)CCCC2	.	11µM	22µM	-	?	-
O=C(Nc1ccccc1NC(=O)NC1CCCCC1)NC1CCCCC1	?	-	-	-	20µM	-
CC1(C)CC(=O)C=C(N=CC2=C(O)CC(C)(C)CC2=O)C1	-	-	-	-	-	-
COc1ccc(C2CC(c3cccs3)=NN2C(=O)CCC(=O)O)cc1 (centres undefined)	-	-	-	-	.	-
CCCCCCSc1ccc(-c2nc3ccc(C)cn3c2NCCCC)cc1OC	28µM	.	.	.	-	-
CC1=CC(C)(C)Nc2ccc(OC(=O)C(C)N3C(=O)c4ccccc4C3=O)cc21 (centres undefined)	.	17.8µM	-	-	?	-
